Measurements as given in PubChem BioAssay (EPA / NIEHS).
Inconclusive results are not listed. The source made the active and inactive calls. Rule for the calls: active = hit-call score of the fitted dose curve at least 0.9, where 1 is the maximum; inconclusive = response in the unintended direction; inactive = score below 0.9.

Tested on: Sodium/Iodide Symporter (NIS), SLC5A5 (gene 6528)
Test: CPHEA_Stoker_NIS_Inhibition_RAIU: CPHEA's Radioactive Iodide Uptake (RAIU) Assay for Sodium/Iodide Symporter (NIS) Inhibition, Stoker and Laws Labs (AID 2283841)
In short: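 Test chemicals, six concentrations from 0.001 to 100uM in 0.5% DMSO, were co-incubated with carrier-free 125I (final 329pM) on hNIS-HEK293T-EPA monolayers in pH 7.4 HEPES-buffered HBSS. Plates stood 2 hours at room temperature, then were washed cold and counted.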

| Structure (SMILES) | outcome | AC50 |
| --- | --- | --- |
| O=Cc1ccccc1C=O | inactive | – |
| CCCCCCC(CCCCCCCCCCC(=O)OCC(COC(C)=O)OC(C)=O)OC(C)=O (stereo not drawn) | inactive | – |
| CCN(CC)CCOc1ccc(C(=C(Cl)c2ccccc2)c2ccccc2)cc1 | inactive | – |
| CC(=O)OCC(COC(C)=O)OC(C)=O | inactive | – |
| CCC(C)N(C)C(=O)c1cc2ccccc2c(-c2ccccc2Cl)n1 (stereo not drawn) | – | 30 µM (active) |
| O=C(Oc1ccccc1)c1cccc(C(=O)Oc2ccccc2)c1 | inactive | – |
| O=C1OC(c2ccc(O)cc2)(c2ccc(O)cc2)c2ccccc21 | – | 0.722 µM (active) |
| CC(=O)O[C@]1(C(C)=O)CC[C@H]2[C@@H]3C=C(Cl)C4=CC(=O)[C@@H]5C[C@@H]5[C@]4(C)[C@H]3CC[C@@]21C | inactive | – |
| Cc1ccc(-c2cc(C(F)(F)F)nn2-c2ccc(S(N)(=O)=O)cc2)cc1 | inactive | – |
| CCCCCCCCCCCCCCOS(=O)(=O)O | inactive | – |
| CC(COCC(C)OC(=O)c1ccccc1)OC(=O)c1ccccc1 (stereo not drawn) | inactive | – |
| CN(C)CCCN1c2ccccc2Sc2ccc(Cl)cc21 | inactive | – |
| Cc1c(C)c2c(c(C)c1O)CCC(C)(COc1ccc(CC3SC(=O)NC3=O)cc1)O2 (stereo not drawn) | – | 50 µM (active) |
